# PMC6919601, “Identification of Plasmodium dipeptidyl aminopeptidase allosteric inhibitors by high throughput screening” (PLoS ONE, 2019)
# Screen size: about 110,000 compounds; about 230 (0.21%) showed an effect of 50% or more. This is one part of a sample in which strong results are shown more often than they occur.
# Target: DPAP1 (Plasmodium falciparum, UniProt Q8IIJ9)
# Assay: primary screen, percent inhibition; read by cleavage of a fluorogenic dipeptide substrate; higher = more effect of the substance
# Design: species or system P. falciparum D10 trophozoite lysates; single well
# Method: HTS was performed in black 384-well plates. The first and last two columns of each plate contained our negative (DMSO) and positive (10 μM JCP410) controls, and the 20 central columns the test compounds at 10 μM. Compounds were first diluted 50-fold into assay buffer (50 mM sodium acetate, 5 mM MgCl2, 10 mM β-mercaptoethanol, and 0.1% CHAPS, pH 5.5) from a 10 mM DMSO stock plates. One microliter of this 200 μM intermediate stock plate was dispensed into the assay plate. […] After 30 min, the reaction was quenched with 20 μL of 0.5 M acetic acid, and the fluorescent intensity measured at 523 nm (λex = 492 nm) using an Analyst HT multimode plate reader (Molecular Devices).
# 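Note: 30 min substrate incubation versus DMSO and 10 µM JCP410 controls.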
# Chain of DPAP1 (Q8IIJ9 whole entry, looked up): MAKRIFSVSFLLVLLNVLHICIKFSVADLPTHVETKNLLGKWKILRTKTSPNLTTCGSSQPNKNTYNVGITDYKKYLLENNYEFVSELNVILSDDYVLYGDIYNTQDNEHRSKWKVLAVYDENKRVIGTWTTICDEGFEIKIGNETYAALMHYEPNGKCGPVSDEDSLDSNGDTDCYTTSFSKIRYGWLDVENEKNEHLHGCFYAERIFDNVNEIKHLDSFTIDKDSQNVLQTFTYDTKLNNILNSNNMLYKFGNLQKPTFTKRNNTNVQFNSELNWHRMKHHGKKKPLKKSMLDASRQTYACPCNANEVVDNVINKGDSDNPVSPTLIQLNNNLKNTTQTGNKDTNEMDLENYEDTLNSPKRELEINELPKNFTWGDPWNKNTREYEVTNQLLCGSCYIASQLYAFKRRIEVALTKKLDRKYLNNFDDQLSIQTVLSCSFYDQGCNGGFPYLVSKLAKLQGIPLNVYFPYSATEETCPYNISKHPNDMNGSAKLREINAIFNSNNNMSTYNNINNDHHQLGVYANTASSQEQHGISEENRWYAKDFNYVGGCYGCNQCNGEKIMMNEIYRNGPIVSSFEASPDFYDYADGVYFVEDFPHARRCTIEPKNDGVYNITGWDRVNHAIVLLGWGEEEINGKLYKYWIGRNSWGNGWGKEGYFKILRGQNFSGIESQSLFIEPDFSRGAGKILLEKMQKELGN
row,SMILES,% Inhibition @ 10 uM [%]
1,CCOC(=O)N1CCN(C(=O)Cc2c(C(=O)O)n(C)c3ccccc23)CC1,2.84
2,Cc1ccc2[nH]c(SCC(=O)Nc3ccc(Cl)cc3)nc2c1,5.24
3,Cc1nc(S)c(C#N)c(C)c1C(=O)Nc1ccccc1,2.01
4,CC(C)C(NS(=O)(=O)c1cccs1)C(=O)NCc1ccccc1Cl (stereo not drawn),-4.07
5,Oc1c2nc(S)nc-2cnn1-c1ccccc1,87.4
6,O=[N+]([O-])c1c(NCCO)cc(Cl)c2nonc12,5.66
7,CC(C)(C)C1CCC(OC(=O)CCC(=O)Nc2ccccc2)CC1 (stereo not drawn),3.16
8,CCCCCCc1cc2cc(C#N)c(=O)oc2cc1O,67.5
9,Cc1cc(C(F)(F)F)nn1CC(=O)Nc1sc2c(c1C#N)CCCCC2,2.76
10,COc1cccc(CN2CCN(Cc3cccc(C)c3)CC2)c1OC,-4.16
11,Fc1ccc2[nH]c3nc(S)nnc3c2c1,56
12,CN(C)c1ccc(-c2c(C#N)c(N)nc(S)c2C#N)cc1,7.55
13,CC(C)C1Nc2c(C(=O)O)cccc2C2C=CCC21 (stereo not drawn),-1.2
14,Cc1sc(NC(=O)COc2ccc(F)cc2F)c(C#N)c1C,93.9
15,CCCC(=O)NCCc1nc2ccccc2n1CC(C)C,0.121
16,COCC(=O)Nc1nc2nccc(C)n2n1,-1.31
17,CCc1c(C#N)c(SCC(=O)OC)nc2c1CCC2,4.16
18,Cc1nc(C(=O)N[C@@H](CC(C)C)C(=O)NCC#N)nn1-c1ccc(Cl)cc1Cl,5.76
19,Cc1c(CNC(=O)c2cc(-c3ccccc3)nc3ccc(Br)cc23)cnn1C,-2.9
20,COc1ccc(/C=C2\C(=N)N3N=C(S(C)(=O)=O)SC3=NC2=O)cc1,-5.27
21,N#CCNC(=O)[C@H](CC1CCCCC1)NC(=O)c1sccc1Br,1.35
22,COc1ccc(C2CC(=O)N3CN(Cc4ccccc4)CSC3=C2C#N)cc1OC (stereo not drawn),6.73
23,Cn1cc(CC(=O)NCc2ccc(F)cc2)c2ccccc21,-4.76
24,O=c1ncn(-c2ccccc2F)c2ncccc12,-10.2
25,Cc1cc2nnc(SCC(=O)O)n2c2ccccc12,-2.19
26,N#Cc1c(C(F)(F)F)cc(-c2ccccc2)nc1S,73.6

row,SMILES,% Inhibition @ 10 uM [%]
1,CCNC(=O)/C(C#N)=C/c1c(Oc2cc(C)ccc2C(C)C)nc2ccccn2c1=O,75.9
2,COc1ccc(C2CC(=O)N3CN(Cc4ccccc4)CSC3=C2C#N)c(OC)c1 (stereo not drawn),32.1
3,COCCCNC(=O)c1noc2c1COc1ccc(C)cc1-2,5.1
4,CCOC(=O)c1cnn2c(C(F)(F)F)cc(C)nc12,-3.53
5,CCn1c(C(=O)N2CCC(C(=O)NCCOC)CC2)cc2sccc21,4.95
6,COc1ccc(OC)c(C2CC(=O)N3CN(Cc4ccco4)CSC3=C2C#N)c1 (stereo not drawn),6.87
7,COc1ccc(C(=O)CC(=O)c2ccc(OC)c(OC)c2)c(O)c1,4.74
8,O=C1CN(S(=O)(=O)c2ccccc2)CCN1S(=O)(=O)c1ccccc1,60.8
9,COc1cc2c(CC(=O)Nc3ccccc3)c(O)c(C)c(NCc3ccccc3)c2cc1OC,13.4
10,O=C1CC(Sc2ccccn2)C(=O)N1c1ccc(Br)cc1 (stereo not drawn),2.38
11,O=C1C2C=COC2C2c3ccccc3CCC2N1Cc1ccccc1 (stereo not drawn),0.727
12,Cc1ccc(NS(=O)(=O)c2ccc(NC(=O)COc3ccccc3)cc2)c(C)c1,-4.7
13,N#CC1=C2SCN(Cc3cccnc3)CN2C(=O)CC1c1ccc(F)cc1 (stereo not drawn),55.3
14,Cc1nc2c(nc(C)n2-c2ccccc2)s1,2.92
15,COc1ccc(C2C3CCc4ccc(OC)cc4C3=NN2/C(C)=C/C(C)=O)cc1 (stereo not drawn),22.9
16,Cc1cc(C(=O)NCCc2ccccc2)c2c(C)nn(-c3ccccc3)c2n1,-6.46
17,CC1=C(C(=O)Nc2ccc(Br)cc2)C(c2ccc(Cl)cc2)NC(=O)N1 (stereo not drawn),1.35
18,CC(CCCC(C)(C)O)NC(C)Cc1ccc(F)cc1 (stereo not drawn),4.68
19,COc1ccc(C(=O)N2c3ccccc3C(C)(c3ccccc3)CC2(C)C)cc1 (stereo not drawn),-2
20,COc1ccccc1NC(=O)/C=C\C(=O)O,1.63
21,Cc1cc(S(=O)(=O)N2CCC(n3c(O)nc4ccccc43)CC2)ccc1-n1cnnn1,-0.671
22,COc1cc(NC(=O)C(C)Oc2ccccc2)cc(OC)c1 (stereo not drawn),-2.8
23,COc1ccc(C(=O)Sc2nc(C)cc(C)n2)cc1,54.6
24,COc1ccc(C2CC(=O)N3CN(CCC(C)C)CSC3=C2C#N)cc1OC (stereo not drawn),46.8
25,CCCN(CCC)CCNC(=O)c1cn(C)c(=O)c2cc(OC)c(OC)cc12,-2.49
